{"source": "PubChem BioAssay AID1210", "about": "(NMMLSC, 2008)", "data": [{"target": "Estrogen receptor beta (Homo sapiens) (UniProt Q92731)", "sequence (Q92731 whole entry, looked up)": "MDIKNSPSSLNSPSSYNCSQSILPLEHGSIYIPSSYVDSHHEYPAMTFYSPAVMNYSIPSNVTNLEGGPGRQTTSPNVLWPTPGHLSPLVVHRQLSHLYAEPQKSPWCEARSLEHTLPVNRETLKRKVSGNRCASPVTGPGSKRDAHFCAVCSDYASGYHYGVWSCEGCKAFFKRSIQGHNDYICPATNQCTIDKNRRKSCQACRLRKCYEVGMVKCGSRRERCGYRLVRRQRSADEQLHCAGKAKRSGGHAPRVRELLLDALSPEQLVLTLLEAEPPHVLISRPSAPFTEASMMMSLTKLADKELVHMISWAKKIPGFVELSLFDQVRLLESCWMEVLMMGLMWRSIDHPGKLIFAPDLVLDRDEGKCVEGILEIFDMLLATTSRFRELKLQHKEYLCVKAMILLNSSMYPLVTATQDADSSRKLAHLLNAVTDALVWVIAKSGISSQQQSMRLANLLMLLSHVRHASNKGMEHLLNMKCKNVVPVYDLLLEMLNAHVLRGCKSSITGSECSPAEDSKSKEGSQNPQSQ", "assay": "ERbeta ligand binders by competition, primary screen, cell-based, Cos7 ERbeta-GFP, flow cytometry (AID 1210);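 further: 0% = DMSO vehicle wells and 100% = complete loss of labeled estradiol signal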", "details": "fluorescent estrogen binding, ligand binding inhibition, at 0.1 µM, stronger effect = higher value", "units": {"inhibition": "%"}, "values": [{"smiles": "O=C(Cc1cccs1)Nc1nncs1", "inhibition": 16}, {"smiles": "CCSc1nc2c(cnn2-c2ccc(C)cc2)c(=O)[nH]1", "inhibition": 29}, {"smiles": "COc1ccc(C(=O)N/N=C(\\C)c2ccc3c(c2)C2C=CCC2C(c2ccccc2)N3)cc1", "note": "(stereo unspecified)", "inhibition": 66}, {"smiles": "Cc1noc(C)c1COc1ccc(C(=O)OCC(=O)N2c3ccccc3NC(=O)C2(C)C)cc1", "inhibition": 30}, {"smiles": "CCNC(=O)c1ccc2c(c1)C1C3CCC(C3)C1C(c1ccccc1)N2", "note": "(stereo unspecified)", "inhibition": 58}, {"smiles": "O=Cc1cn(-c2ccccc2)nc1-c1cc2c(ccc3ccccc32)oc1=O", "inhibition": 81}, {"smiles": "Cc1cc(=O)oc2c(CN3CCC(C)CC3)c(O)c(Cl)cc12", "inhibition": 11}, {"smiles": "COC(=O)c1ccc(CC(=O)c2c(C)cc(O)cc2O)o1", "inhibition": 22}, {"smiles": "CC(C)C1Nc2c(O)cc(Cl)c([N+](=O)[O-])c2C2C=CCC21", "note": "(stereo unspecified)", "inhibition": 5}, {"smiles": "CCN(CC)c1ccc2c(c1)oc(=O)c1c(Cl)cc(=O)oc12", "inhibition": 18}, {"smiles": "COc1ccc(N=Cc2sc(O)c3ccccc23)cc1", "inhibition": 22}, {"smiles": "O=c1[nH]cnc2c1sc1nc3c(c(-c4ccc(Cl)cc4)c12)CCC3", "inhibition": 19}, {"smiles": "Cc1snc2sc(C(=O)c3ccc(Br)cc3)c(N)c12", "inhibition": 20}, {"smiles": "O=C(CSc1nnc(-c2ccc(OC(F)F)cc2)o1)NC(=O)NCc1ccco1", "inhibition": 44}, {"smiles": "COc1ccc(NC(=O)c2ccco2)cc1N", "inhibition": 17}, {"smiles": "O=C(O)C1Nc2c(O)cc(Cl)c([N+](=O)[O-])c2C2C=CCC12", "note": "(stereo unspecified)", "inhibition": 18}, {"smiles": "CC(C)(C)NC(=O)c1ccc2c(c1)C1C3CCC(C3)C1C(c1ccccc1)N2", "note": "(stereo unspecified)", "inhibition": 64}, {"smiles": "CCCCNS(=O)(=O)c1ccc(NC(=O)C(Sc2ccccc2)c2ccccc2)cc1", "note": "(stereo unspecified)", "inhibition": 14}, {"smiles": "COCCCn1c(Cc2csc(Nc3cccc(Cl)c3)n2)nnc1SCC(=O)OC1CCCCC1", "inhibition": 29}, {"smiles": "COc1ccc(C2Nc3ccccc3C(=O)N2c2ccccc2)cc1Cn1cc([N+](=O)[O-])cn1", "note": "(stereo unspecified)", "inhibition": 45}, {"smiles": "O=C(CSc1nc2c(cnn2-c2ccccc2)c(=O)[nH]1)c1ccc(Cl)cc1", "inhibition": 34}]}]}
